Source: PubChem BioAssay (EPA / NIEHS)
Where “and” joins values, the source holds several entries; their conditions need not be identical. Equal entries are not always repeated. Inconclusive results are not listed. A structure can be active in one record and inactive in another. Calls of active or inactive are those of the source. How the source made its calls: active means hit-call score of the fitted dose curve at least 0.9, where 1 is the maximum; inconclusive means response in the unintended direction; inactive means score below 0.9.

How the values were obtained:
[1] = target: rat Thyrotropin Releasing Hormone Receptor (TRH), Trhr (gene 25570) (UniProt Q01717); test: NVS_GPCR_rTRH: NovaScreen (NVS) G Protein-Coupled Receptor Assay for rat Thyrotropin Releasing Hormone Receptor (TRH) (AID 2283329);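 further: hit means lower bound tracer signal versus DMSO baseline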
Sequence of rat Thyrotropin Releasing Hormone Receptor (TRH), Trhr (gene 25570) (Q01717 whole entry, looked up): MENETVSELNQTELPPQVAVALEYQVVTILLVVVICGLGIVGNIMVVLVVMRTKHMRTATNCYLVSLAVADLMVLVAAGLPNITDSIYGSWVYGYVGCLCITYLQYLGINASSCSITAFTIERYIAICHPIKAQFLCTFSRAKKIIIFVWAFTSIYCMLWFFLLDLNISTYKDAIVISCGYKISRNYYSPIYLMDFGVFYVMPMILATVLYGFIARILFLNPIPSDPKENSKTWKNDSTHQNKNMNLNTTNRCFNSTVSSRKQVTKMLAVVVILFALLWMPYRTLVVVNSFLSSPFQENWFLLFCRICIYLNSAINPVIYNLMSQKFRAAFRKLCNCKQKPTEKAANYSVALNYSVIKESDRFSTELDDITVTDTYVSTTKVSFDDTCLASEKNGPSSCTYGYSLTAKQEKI
Outline: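 Cell-free radioligand binding on rat forebrain membranes; bound tracer measured by filter-based scintillation counting 4 hours after dosing. Loss of signal versus DMSO baseline indicates displacement; primary screen at 25 uM in duplicate, actives then run in concentration series.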

[2] = target: human Peripheral-type Benzodiazepine Receptor (PBR), TSPO (gene 706) (UniProt P30536); test: NVS_MP_hPBR: NovaScreen (NVS) Membrane Protein Assay for human Peripheral-type Benzodiazepine Receptor (PBR) (AID 2283331);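 further: hits reduce radioligand binding relative to DMSO baseline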
Sequence of human Peripheral-type Benzodiazepine Receptor (PBR), TSPO (gene 706) (P30536 whole entry, looked up): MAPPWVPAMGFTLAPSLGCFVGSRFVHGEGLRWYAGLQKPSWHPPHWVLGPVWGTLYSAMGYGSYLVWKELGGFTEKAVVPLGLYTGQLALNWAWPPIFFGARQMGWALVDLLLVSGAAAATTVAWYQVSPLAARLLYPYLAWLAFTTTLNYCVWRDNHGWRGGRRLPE
Outline: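 Radioligand displacement on human colonic cell membranes, 1 h incubation; bound radioactivity by filtration and scintillation counting. Primary screen in duplicate at 25 uM single concentration, actives followed up in concentration series; loss of binding versus DMSO.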

[3] = target: rat Peripheral-type Benzodiazepine Receptor (PBR), Tspo (gene 24230) (UniProt P16257); test: NVS_MP_rPBR: NovaScreen (NVS) Membrane Protein Assay for rat Peripheral-type Benzodiazepine Receptor (PBR) (AID 2283335)
Sequence of rat Peripheral-type Benzodiazepine Receptor (PBR), Tspo (gene 24230) (P16257 whole entry, looked up): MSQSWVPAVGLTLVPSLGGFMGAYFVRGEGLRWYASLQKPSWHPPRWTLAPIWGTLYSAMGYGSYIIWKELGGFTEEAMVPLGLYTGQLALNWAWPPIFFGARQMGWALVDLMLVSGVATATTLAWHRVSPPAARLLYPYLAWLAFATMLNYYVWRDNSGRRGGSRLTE
Outline: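 Rat kidney membranes; radioligand binding with displacement, filter-based scintillation counting, 1 h incubation. Primary screen in duplicate at 25 uM, actives followed in concentration series; loss of binding vs DMSO.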

[4] = NVS_IC_rCaBTZCHL: NovaScreen (NVS) Ion Channel Assay for Calcium Channel, Type L, Benzothiazepine Site (CaBTZCHL) (AID 2283337)
Outline: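 Radioligand displacement at the benzothiazepine site using rat cortical membranes; bound label measured by filtration and scintillation counting 1.5 h after dosing. Single-point 25 uM in duplicate, then concentration series; DMSO baseline.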

[5] = target: rat Neonicotinoid receptor (NNR), Chrna7 (gene 25302) (UniProt Q05941); test: NVS_LGIC_rNNR_BungSens: NovaScreen (NVS) Ligand-Gated Ion Channel Assay for rat Neonicotinoid receptor (NNR) (AID 2283315)
Sequence of rat Neonicotinoid receptor (NNR), Chrna7 (gene 25302) (Q05941 whole entry, looked up): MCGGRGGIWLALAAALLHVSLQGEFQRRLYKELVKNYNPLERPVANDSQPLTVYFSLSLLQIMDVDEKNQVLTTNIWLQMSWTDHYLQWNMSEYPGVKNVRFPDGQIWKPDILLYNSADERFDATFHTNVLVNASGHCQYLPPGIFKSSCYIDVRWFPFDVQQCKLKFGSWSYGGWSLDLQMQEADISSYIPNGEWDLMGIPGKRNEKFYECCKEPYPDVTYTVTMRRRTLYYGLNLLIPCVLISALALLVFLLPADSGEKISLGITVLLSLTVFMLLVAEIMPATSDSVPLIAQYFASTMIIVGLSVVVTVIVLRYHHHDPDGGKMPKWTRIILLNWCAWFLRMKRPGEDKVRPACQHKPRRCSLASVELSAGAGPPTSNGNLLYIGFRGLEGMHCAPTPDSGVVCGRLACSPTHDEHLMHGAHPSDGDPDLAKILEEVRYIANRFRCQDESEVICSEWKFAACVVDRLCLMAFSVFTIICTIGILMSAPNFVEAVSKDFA
Outline: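 Radioligand displacement binding on rat cortical membranes, 2.5 h incubation, filtration and scintillation counting. Loss of specific binding fitted relative to DMSO.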

CC12CCC(C1)C(C)(C)C2O (stereo not given)
outcome [1]: inactive

OCC=Cc1ccccc1
outcome [1]: inactive

NC(=O)c1c(Cl)cccc1Cl
AC50 [2]: 3.59 µM (active)
outcome [3]: inactive

Cc1ccc(C(C)(C)O)cc1
outcome [4]: inactive

CC(=O)N(C)C
outcome [1]: inactive

CCCCCC1C(=O)CCC1CC(=O)OC (stereo not given)
AC50 [3]: 11.6 µM (active) and 25 µM (active)
outcome [4]: inactive

CCO[Si](CC)(OCC)OCC
outcome [1]: inactive

NC(N)=S
outcome [1]: inactive

COc1cc(OC)c2ccc(=O)oc2c1
AC50 [2]: 12.1 µM (active)
AC50 [3]: 0.157 µM (active)

CCC(C)(C)C1CCC(OC)CC1 (stereo not given)
outcome [1]: inactive

CCc1cccc(O)c1
outcome [1]: inactive
outcome [3]: inactive

Nc1ccc(N)c([N+](=O)[O-])c1
AC50 [2]: 3.27 µM (active) and 1.74 µM (active)
AC50 [3]: 1.02 µM (active)
outcome [3]: inactive
outcome [4]: inactive

CC(=O)OC(C)(C)C1CC=C(C)CC1 (stereo not given)
outcome [4]: inactive

c1coc(CNc2ncnc3nc[nH]c23)c1
outcome [1]: inactive

C=C1CC[C@H]2O[C@]2(C)CC[C@@H]2[C@@H]1CC2(C)C
AC50 [5]: 15.6 µM (active)

O=S(=O)(O)c1cc(S(=O)(=O)O)c2c(N=Nc3ccccc3)c(O)ccc2c1
outcome [1]: inactive

O=Cc1ccccc1O
outcome [1]: inactive

CC(=O)c1ccc2ccccc2c1
outcome [1]: inactive

CC(C)(C)c1cccc(O)c1
outcome [1]: inactive

O=C1OC2(c3ccc(O)cc3Oc3cc(O)ccc32)c2ccccc21
AC50 [2]: 25 µM (active) and 9.1 µM (active)
AC50 [3]: 15.1 µM (active)
outcome [4]: inactive

CCCCCCCCCCCCS
AC50 [1]: 0.929 µM (active)
